KLF5 inh = KLF5 expression inhibitors, primary screen, DLD-1 cells, luminescence; DLD-1 KLF5 promoter-luciferase reporter; inhibition, % at 5 µM; hit rate 0.23% among 290,000; AID 1700, 2009;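 active means inhibition above a per-plate limit of that plate's mean compound inhibition plus 3 SD, cut at about 60% in these data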;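 further: 0% = DMSO wells and 100% = LY294002 at 200 µM; higher means less KLF5 promoter-driven luciferase light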
Gli-Sufu block = Gli-Sufu pathway antagonists, primary screen, luciferase luminescence, Sufu-KO-LIGHT cells, uHTS; Sufu-KO-LIGHT fibroblasts, Gli luciferase reporter luminescence; AID 588413, 2011; hit rate 0.74% among 340,000; inhibition, % at 5 µM;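 active means inhibition above about 55%, limit read from the data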;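 further: 0% = DMSO-treated cells and 100% = wells with medium but no cells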
697 NFkB inh = inhibitors of PMA/ionomycin-induced NF-kB reporter, 697 cells, primary screen, B-cell NF-kB inhibitor project, cell-based, luminescence, uHTS; 697 B-cell NF-kB luciferase reporter, 16 h; inhibition, % at 4 µM; hit rate 0.33% among 330,000; in the data active means inhibition above about 35%
aSyn 5UTR inh = MLPCN primary screen, SNCA 5' untranslated region. alpha-synuclein 5'UTR reporter, inhibitor activity. inhibition, % (tested at 7.5 µM). hit rate 0.82% among 300,000; in the data active means inhibition above about 60%;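 further: H4 neuroglioblastoma cells stably carrying SNCA 5'UTR luciferase fusion; 0% = DMSO wells and 100% = positive control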
Mdm2-MdmX inh = inhibitors of human Mdm2-MdmX association, primary screen, cell-based, luminescence, split luciferase, SaOS-2, uHTS; Protein Mdm4 (Homo sapiens) + E3 ubiquitin-protein ligase Mdm2 (Homo sapiens), …; SaOS-2 split-luciferase Mdm2/MdmX complementation; inhibition, % at 8 µM; hit rate 3% among 330,000;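 active means inhibition of at least 50% at 8 µM in the primary screen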
Target sequence (O15151 whole entry, looked up): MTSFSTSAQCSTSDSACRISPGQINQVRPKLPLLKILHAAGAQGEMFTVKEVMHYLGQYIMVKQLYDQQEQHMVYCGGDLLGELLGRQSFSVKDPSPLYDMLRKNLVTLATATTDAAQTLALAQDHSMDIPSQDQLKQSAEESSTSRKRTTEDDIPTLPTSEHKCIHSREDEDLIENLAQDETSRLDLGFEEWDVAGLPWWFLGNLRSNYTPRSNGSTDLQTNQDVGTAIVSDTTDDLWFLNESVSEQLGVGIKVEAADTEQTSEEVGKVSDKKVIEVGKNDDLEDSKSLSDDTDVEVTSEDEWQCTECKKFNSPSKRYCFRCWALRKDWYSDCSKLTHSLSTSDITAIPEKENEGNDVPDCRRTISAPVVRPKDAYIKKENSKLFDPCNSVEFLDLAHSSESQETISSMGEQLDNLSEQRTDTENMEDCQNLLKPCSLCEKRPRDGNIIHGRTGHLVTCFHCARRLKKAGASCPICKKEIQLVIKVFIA
Target sequence (Q00987 whole entry, looked up): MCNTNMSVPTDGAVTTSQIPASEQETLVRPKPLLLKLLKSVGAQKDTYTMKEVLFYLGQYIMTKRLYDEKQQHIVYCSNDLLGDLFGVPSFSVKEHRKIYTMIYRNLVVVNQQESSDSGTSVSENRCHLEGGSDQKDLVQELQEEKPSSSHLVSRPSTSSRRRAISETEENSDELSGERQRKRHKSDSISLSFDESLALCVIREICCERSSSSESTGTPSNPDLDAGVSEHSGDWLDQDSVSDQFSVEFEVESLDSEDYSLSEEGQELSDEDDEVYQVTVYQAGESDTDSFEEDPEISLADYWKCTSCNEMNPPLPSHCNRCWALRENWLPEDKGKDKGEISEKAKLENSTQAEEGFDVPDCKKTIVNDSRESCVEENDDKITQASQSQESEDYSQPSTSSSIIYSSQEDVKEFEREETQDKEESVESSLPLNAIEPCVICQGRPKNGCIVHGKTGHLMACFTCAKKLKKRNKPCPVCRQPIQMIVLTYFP
Jurkat NFkB inh = inhibitors of induced NF-kB luciferase reporter, primary screen, TCR NF-kB activation inhibitor project, cell-based, luminescence, uHTS; Jurkat, PMA/ionomycin-induced NF-kB luciferase reporter; inhibition, % at 4 µM; hit rate 0.53% among 330,000; AID 435003, 2010; in the data active means inhibition above about 50%
Mdm2 MdmX conf = Mdm2-MdmX complex disruptors, retested hits, confirmation, luminescence, single concentration. hit rate 55% among 10,000. Mdm2-MdmX binding, luminescent assay. inhibition, % at 8 µM. shares compounds with Mdm2-MdmX inh; in the data active means inhibition above about 40%
FLuc counter = full-length luciferase signal inhibition, confirmation, counter-screen for Mdm2/MdmX interaction inhibitor project, cell-based, single concentration, SaOS-2; shares compounds with Mdm2-MdmX inh; SaOS-2 full-length luciferase counterscreen, luminescence; inhibition, % at 8 µM; hit rate 77% among 6,200;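 active means mean inhibition at 8 µM reaching about 37%, which flags the compound as non-specific, limit read from the data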;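 further: p53-null SaOS-2 cells with luciferase driven by a doxycycline-inducible promoter; compound on cells about two nights before reading with doxycycline added after day one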
Starred values were filed as active, the others as inactive; . = no result shown. Only some compounds are listed: those with a hit (about 4.1% of all), similar ones and a draw of the others.

SMILES	KLF5 inh	Gli-Sufu block	697 NFkB inh	aSyn 5UTR inh	Mdm2-MdmX inh	Jurkat NFkB inh	Mdm2 MdmX conf	others
N=c1n(CC(=O)c2ccc(Br)cc2)c2ccccc2n1Cc1ccccc1	.	28	-13	.	97*	2	75*	FLuc counter=55*
CCc1ccc(NC(=O)c2noc3c2CCC3)cc1	-13	-91	-229	-27	-60	-135	.
CS(=O)(=O)Nc1ccccc1C(=O)Nc1cc(Cl)cc(Cl)c1	-19	46	1	-22	60*	5	92*	FLuc counter=28
CC/C=C(\NC(C)=O)c1ccccc1	.	-9	17	.	6	-1	.
COc1ccc(C(=O)Nc2ccc(C(=O)Nc3cccc(C)c3)cc2)cc1	-9	8	9	-1	56*	12	39	FLuc counter=73*
O=C(c1ccco1)n1c(=S)nc2ccccn21	-143	4	-81	-172	-87	-57	.
COc1ccc(NS(=O)(=O)c2ccc3ccccc3c2)c2ncccc12	34	24	5	56	92*	19	88*	FLuc counter=37*
O=C(COC(=O)c1ccccc1C(=O)c1ccc(Cl)c([N+](=O)[O-])c1)NC1CCCCCC1	-1	-3	14	-7	96*	20	100*	FLuc counter=51*
Cc1nsc(Nc2ccc([N+](=O)[O-])cc2)c1C#N	2	33	-32	2	79*	4	55*	FLuc counter=89*
COC(=O)c1ccc(C(=O)NC(=S)Nc2ccc3nc(SC)sc3c2)cc1	-20	-1	-33	0	81*	-13	25
CC(C)[C@H](NC(=O)c1ccccc1)C(=O)OCC(=O)Nc1ncc(Cl)cc1Cl	.	1	-7	.	6	-1	.
COc1ccc(-n2nc3c(N4CCC(C(=O)NCc5ccccc5C)CC4)nnc(C)c3c2C)cc1	-11	1	-50	22	100*	2	98*	FLuc counter=51*
CCOC(=O)COc1ccc2nsnc2c1	12	-3	5	18	-12	-6	.
O=C(c1ccco1)N1CCN(C(=O)c2cnn3c2NC(c2cccs2)CC3C(F)(F)F)CC1 (stereo not given)	-5	19	-3	28	12	-1	.
O=S(=O)(NC1CCSc2ccccc21)c1ccc(Cl)nc1 (stereo not given)	-26	-8	14	2	30	-20	.
CCOC(=O)/C=C(\C)Sc1cc(O)c2ccccc2c1O	-11	16	.	.	.	.	.
CC(C)=CCC[C@](C)(O[C@@H]1O[C@H](CO[C@@H]2O[C@H](CO)[C@@H](O)[C@H](O)[C@H]2O)[C@@H](O)[C@H](O)[C@H]1O)C1CC[C@]2(C)C1C(=O)CC1[C@@]3(C)CC[C@H](O[C@H]4O[C@@H](CO)[C@H](O)[C@@H](O)[C@@H]4O)C(C)(C)C3CC[C@]12C (stereo not given in full)	.	7	9	.	-8	4	.
CCCCN(CCCC)S(=O)(=O)c1ccc(C(=O)Nc2nnc(COC)o2)cc1	-19	-11	-75	62*	59*	-11	22
CC1(C)Oc2ccc3ccc(=O)oc3c2-c2cn[nH]c21	-17	-17	28	-5	60*	3	19
CCOC(=O)/C=c1\s/c(=C\c2ccc3cc(OC)ccc3c2)c(=O)n1CC(=O)NCC1CCCO1 (stereo not given)	-10	-5	-12	-36	74*	-12	-4
CCN(CC)S(=O)(=O)c1ccc2c(c1)N(CC(=O)Nc1cccnc1Cl)C(=O)CO2	2	0	7	3	17	7	.
CCc1nn(CC(=O)NCCCc2ccccc2)c(=O)c2cc3c(OC)cccc3n12	-17	3	4	-7	11	-3	.
Cc1nn(C)c(C)c1NS(=O)(=O)c1ccc(Cl)cc1	.	-4	-1	5	-5	-3	.
CCN(CC)CCOc1ccc2c(c1)C(=NO)c1cc(OCCN(CC)CC)ccc1-2	4	4	-10	8	96*	-21	91*	FLuc counter=44*
O=C(CNc1cccc([N+](=O)[O-])c1)N/N=C/c1ccc([N+](=O)[O-])o1	-14	1	-2	-10	3	25	.
SMILES	KLF5 inh	Gli-Sufu block	697 NFkB inh	aSyn 5UTR inh	Mdm2-MdmX inh	Jurkat NFkB inh	Mdm2 MdmX conf	others
Cc1ccc(-c2nnn(CC(=O)N(CCCO)C(C(=O)NC3CCCC3)c3ccc(F)cc3)n2)o1 (stereo not given)	6	13	3	-8	20	-17	.
Cc1cc(NC(=O)C2CC(=O)N(c3cccc(Cl)c3)C2)no1 (stereo not given)	-13	12	7	-4	3	5	.
O=C(CC1S/C(=N/N=C/C=C/c2ccccc2)NC1=O)Nc1ccc(Cl)c(Cl)c1 (stereo not given)	-6	-7	-6	-12	63*	2	12
COc1ccc(C[C@H]2CN3C(=NC[C@H]3Cc3ccccc3)N2CCNC(=O)c2ccc(C)c(Br)c2)cc1	.	20	-1	28	95*	15	55*	FLuc counter=37*
CC(=O)Nc1nc(C)c(-c2csc(Nc3ccc(O)cc3)n2)s1	-18	29	-20	.	66*	1	68*	FLuc counter=44*
Cc1ccc(C(=O)NCCN2C3=NC[C@@H](Cc4ccccc4)N3C[C@H]2Cc2ccc(O)cc2)cc1Br	12	17	13	-4	81*	-4	25
COc1ccc(NC(=O)N(C)C[C@H]2Oc3c(NC(=O)Nc4ccc(C(F)(F)F)cc4)cccc3C(=O)N([C@H](C)CO)C[C@@H]2C)cc1	.	-3	20	.	60*	12	43*	FLuc counter=69*
COc1ccc(-n2cc(-c3ccccc3)[nH]c2=S)cc1	-99	-32	-44	-91	-96	-34	.
CCOC(=O)COc1ccc(/C=C/[N+](=O)[O-])c(OCC(=O)OCC)c1	-11	4	-2	-21	100*	2	70*	FLuc counter=24

Bioassay records: PubChem BioAssay, several laboratories
